TDP-43 yeast inh – TDP-43 toxicity inhibition in yeast | TDP-43 expressing yeast growth rescue, BacTiter-Glo, 24 h | Potency, µM (doses to about 46.1 µM), inactives show at the top dose growth rescue (activation), most hits filed as activators | AID 652104 | actives 1.8% (n = 410,000); further: % of control where 0% means no effect; nearly all actives have a fitted effect of over 50% in size
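Yeast expressing TDP-43 (pregrown in raffinose, seeded at OD600=0.02 in galactose medium) exposed to compounds 24 hr at 30 deg C. Growth read by BacTiter-Glo luminescence; rescue of toxicity appears as increased signal.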
Abeta rescue – A-beta toxicity reversal in yeast. Potency, µM (top dose mostly 46.1 µM), actives largely listed as activators. yeast expressing A-beta42, growth rescue, OD600, 48 h; response scale: 0% DMSO, 100% iron-clioquinol control. actives 0.063% (n = 410,000). AID 1347071; further: nearly all actives have a fitted effect of over 55% in size
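Yeast A-beta toxicity model in growth medium with pinned compounds, 48 h at 30 C; growth read as absorbance at 600 nm. Normalized to FeCl3/clioquinol equimolar mix (positive) and DMSO (negative).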
Mito fusion act – mitochondrial division inhibition or fusion activation. S. cerevisiae fusion-defective mutant growth rescue, CellTiterGlo 48 h. actives 0.23% (n = 320,000). Potency, µM (titrated, usually from 46.1 µM), for inactives: top-dose growth rescue (activation), hits mostly activators; further: % of control where 0% means no effect; nearly all actives have a fitted effect of over 45% in size
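Luminescent cell viability in 1536-well qHTS format served as the measure of rescued growth in ts fusion-mutant S. cerevisiae cultured on non-fermentable YPEG for 48 hours at 37C.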
aSyn rescue – inhibitors of alpha-synuclein toxicity in yeast | Yeast expressing alpha-synuclein, growth rescue, BacTiter-Glo, 24 h | Potency, µM (top dose mostly 46.1 µM), for inactives: at the top dose growth rescue (activation), actives largely listed as activators | actives 0.14% (n = 370,000) | AID 652106; further: % of control where 0% means no effect; nearly all actives have a fitted effect of over 65% in size
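Screening used galactose-induced yeast with toxic alpha-synuclein levels, exposed to compound for 24 hr at 30 deg C. Cell growth, read with BacTiter-Glo luminescence, gave the measured signal.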
FUS suppressor – FUS proteinopathy suppression in yeast | S. cerevisiae FUS-expressing, growth rescue, OD600, 24 h | actives 0.24% (n = 390,000) | Potency, µM (highest dose often 76.6 µM), most hits filed as activators;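 further: plate controls were DMSO vehicle for no effect and reference control for full effect; nearly all actives have a fitted effect of over 55% in size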
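Compound concentration series was pinned onto galactose-induced FUS-expressing yeast seeded at OD 0.005. Plates sat 24hr at 30C; absorbance at 600 nm gave growth. DMSO served as background control.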
The depositor's hits bear a star; i = inactive; ? = inconclusive; . = no result given. A selection: hits, their analogues and other compounds. The true share with any hit is near 2.2%. The call rests on the fitted dose curve; in most records, active means well fitted curve in the direction sought with a large enough effect; inconclusive means small, poorly fitted or top-dose-only effect, or another doubt; inactive means no such curve, though single readings can be large; an effect the other way counts as inactive or inconclusive. Potency means the concentration at half of the fitted maximal effect.

SMILES | TDP-43 yeast inh | Abeta rescue | Mito fusion act | aSyn rescue | FUS suppressor
Cc1c(C(=O)N2CCN(c3ncccn3)CC2)oc2ccc(Cl)cc12 | ? | i | 7% | 13% | i
CCOc1cccc(C2C=C(c3ccc4c(c3)OCO4)NC(c3ccc(Br)cc3)N2)c1O (stereo not drawn) | . | . | . | 6% | .
O=C(OCc1cc(=O)n2ccsc2n1)c1ccc(OC(F)F)cc1 | 7.1µM* | i | 0% | 7% | i
CC(=O)c1cc(-c2ccccc2)c(=O)n2c1CCC2 | . | . | . | . | i
COc1cc(C(=O)NC(CCSC)C(=O)Nc2ccc(N3CCOCC3)cc2)cc(OC)c1OC (stereo not drawn) | -1% | i | . | -4% | i
Cc1c(C(=O)N2CCN(S(=O)(=O)c3ccccc3F)CC2)oc2c(Cl)cccc12 | 14µM* | i | ? | 0% | ?
Cc1ccc(-c2csc3nc[nH]c(=S)c23)cc1 | 18µM* | i | 28% | 9% | i
O=C1N/C(=N\N=C\c2ccc3ncccc3c2)SC1Cc1ccc(SC(F)F)cc1 (stereo not drawn) | 1% | i | -1% | -2% | i
Cc1cc(NC(=S)NC(=O)C2CC2)ccc1Br | 16µM* | i | 2% | -37% | i
COc1ccc2c(CC(=O)Nc3nc(C)cs3)coc2c1 | 13µM* | i | -1% | -17% | i
CCc1cccc(NC(c2nnc(-c3ccccc3)o2)c2ccc(F)cc2Cl)c1 (stereo not drawn) | 0% | i | . | . | ?
C#CCNC(=O)C[C@@H]1C(=O)N(Cc2ccc(OC)cc2)/C2=C/CCCCC[C@@]21C(=O)OCC | . | . | . | . | i
Nc1cc(Cl)ccc1CN1C(=O)c2ccccc2C1=O | 19% | i | . | -19% | i
Cc1ccccc1-c1nc2scc(CCNC(=O)c3ccco3)n2n1 | 18µM* | i | . | . | i
COc1ccc(-c2nnc(SCC(=O)Nc3ccc(S(=O)(=O)Nc4cc(C)nc(C)n4)cc3)n2-c2ccc(OC)cc2)cc1 | . | . | . | . | i
CCOCc1cc(CN2CCN(c3cccc(C(F)(F)F)c3)CC2)c(O)c2ncccc12 | 25µM* | i | . | . | i
c1ccc2c(CSc3nnc(-c4ccncc4)o3)cccc2c1 | 29% | i | 3% | 3% | i
CC(C)(C)c1ccc(-n2nc(C#N)c(Cl)cc2=O)cc1 | 3.5µM* | i | 7% | -1% | i
Cc1ccc2occ(CC(=O)Nc3c(C)cccc3C)c2c1 | 13µM* | i | . | . | i
Cn1nnc2c(NCc3ccco3)ncnc21 | . | . | . | 2% | .
Cc1cc(Nc2nnnn2-c2ccccc2)n(-c2ccccc2)n1 | -6% | i | 0% | -1% | i
COC(=O)[C@]12CCCCC=C1N(Cc1ccc(OC)cc1)C(=O)[C@@H]2CC(=O)N1CCCC1 | . | . | . | . | i
COc1ccc(C(=O)C(=O)N2CCC(Cc3ccccc3)CC2)cc1OC | 11µM* | i | . | 0% | i
CC(OC(=O)CCNS(=O)(=O)c1ccc(Cl)cc1)C(=O)N(C)Cc1ccccc1 (stereo not drawn) | 9% | i | . | 6% | i
CCOc1ccc2nc(NC(=O)c3ccccn3)sc2c1 | 5% | i | -27% | -3% | i
SMILES | TDP-43 yeast inh | Abeta rescue | Mito fusion act | aSyn rescue | FUS suppressor
CC(C)(C)N1CC(C(=O)Nc2ccc(C(N)=O)cc2)CC1=O (stereo not drawn) | 16% | i | . | -5% | i
CCOC(=O)c1cc(C#N)c(Oc2ccccc2)nc1-c1ccccc1 | ? | ? | 13µM* | 8% | i
Cc1ccc(N2CCN(C(=O)c3c(C)oc4nc(C)nc(N5CCCC5)c34)CC2)c(C)c1 | 25µM* | i | . | . | i
CC(=O)Nc1cccc(NC(=O)CCn2c(=O)sc3ccccc32)c1 | 17% | ? | -3% | -1% | i
CCN(CC)c1ccc(/C=C/c2nc3ccccc3s2)cc1 | . | . | -4% | . | .
CN(C)c1nc(SCCOC(=O)Nc2ccccc2)nc(N(C)C)n1 | 3.2µM* | i | 2% | 1% | .
COc1cccc(CNC(=S)Nc2cccc(Cl)c2C)c1 | 18µM* | ? | -18% | 1% | i
COC(=O)[C@]12C[C@H](CC(=O)N3CCC(c4ccccc4)CC3)C(=O)N(Cc3ccc(Cl)cc3Cl)C1=C[C@H](C(C)(C)C)O[C@@H]2C | . | . | . | . | i
CC(O)(c1ccccc1)c1nc(/C=C/c2ccccc2)cs1 (stereo not drawn) | 35µM* | i | . | -27% | i
O=C1CC(c2ccccc2)Oc2ccccc21 (stereo not drawn) | 14µM* | i | . | -1% | i
COC(=O)[C@]12C[C@H](CC(=O)N3CCOCC3)C(=O)N(Cc3ccc(Cl)cc3Cl)C1=C[C@H](C(C)(C)C)O[C@@H]2C | . | . | . | . | 16µM*
CSc1ccc(/C=C/c2ccnc3ccccc23)cc1 | . | . | . | -14% | .
O=C(c1ccccc1)C1CC1c1ccccc1 (stereo not drawn) | ? | i | . | ? | i
O=c1ccc2ccc(O)c(O)c2o1 | . | . | 23µM* | -11% | .
O=C(ON=C1CCN(S(=O)(=O)c2ccccc2)CC1)c1ccccc1 | 20µM* | i | 2% | 1% | i
CCOC(=O)Nc1ccc2c(c1)C(=NNC(=S)NC)c1ccccc1-2 | 25µM* | i | . | -12% | i
Cc1ccc(NC(=O)c2cc3c([nH]c2=O)CC(C)(C)CC3=O)cc1 | . | . | . | -2% | .
Cc1cccc(NS(=O)(=O)c2c(C)nc3scc(C)n3c2=O)c1 | 16µM* | i | 1% | ? | i
CCOc1ccc(-n2c(SCC(=O)Nc3ccc4cn[nH]c4c3)nnc2-c2ccncc2)cc1 | . | . | . | . | i
O=C1C=C(c2ccc(CO)cc2)C[C@@H](c2ccc3c(c2)OCO3)C1 | 13µM* | i | 8% | -1% | i
COc1ccc(-n2nc(C(=O)NCC(=O)NCCc3ccc(OC)c(OC)c3)c3ccccc3c2=O)cc1Cl | -7% | i | 1% | -2% | ?
N/C(=N\OC(=O)N1c2ccccc2Sc2ccccc21)c1ccccc1 | 3.5µM* | i | -22% | -73% | i
Nc1ncnc2nc(-c3ccc(N4CCOCC4)nc3)cc(-c3cccc(Br)c3)c12 | . | . | ? | 21µM* | .
CCOc1ccc(OCCC(=O)OCC(=O)N2CCN(S(=O)(=O)c3ccc(Cl)cc3)CC2)cc1 | 13µM* | i | -26% | 10% | i
N/C(=N\OC(=O)CC1CCCCC1)c1cccc(Br)c1 | 3.2µM* | i | 16% | -34% | i
Cc1c(C(=O)O)cnc2cc(-c3ccc(Cl)cc3)nn12 | 3.5µM* | i | 0% | -4% | i
O=C(N/N=C/C1C(c2ccccc2)C1(Cl)Cl)c1cccc(Cl)c1 (stereo not drawn) | -15% | i | 1% | 17% | 5.6µM*
O=C(NCC1CCCO1)c1ccc(COc2ccc(Cl)cc2)cc1 (stereo not drawn) | -12% | i | -18% | 0% | i

Screens: PubChem, National Center for Advancing Translational Sciences (NCATS)
